Test results published in article PMC7862700, “An all-to-all approach to the identification of sequence-specific readers for epigenetic DNA modifications on cytosine”.

Key:
Experiment in all cases: DAPPL (digital affinity profiling via proximity ligation, sequencing); 10 mM Tris-HCl pH 7.5, 50 mM NaCl, 1 mM DTT, 4% glycerol, room temperature, 30 min; GST-TFs on glutathione beads, 16-mer random dsDNA library, 0.1% formaldehyde crosslink after washing; high values mean tight binding
Details in all cases: protein: recombinant; tags: N-terminal GST; dsDNA, one strand shown
ETV2 = target: T1, ETV2 (Homo sapiens, UniProt O00321 1-342)
T1 sequence: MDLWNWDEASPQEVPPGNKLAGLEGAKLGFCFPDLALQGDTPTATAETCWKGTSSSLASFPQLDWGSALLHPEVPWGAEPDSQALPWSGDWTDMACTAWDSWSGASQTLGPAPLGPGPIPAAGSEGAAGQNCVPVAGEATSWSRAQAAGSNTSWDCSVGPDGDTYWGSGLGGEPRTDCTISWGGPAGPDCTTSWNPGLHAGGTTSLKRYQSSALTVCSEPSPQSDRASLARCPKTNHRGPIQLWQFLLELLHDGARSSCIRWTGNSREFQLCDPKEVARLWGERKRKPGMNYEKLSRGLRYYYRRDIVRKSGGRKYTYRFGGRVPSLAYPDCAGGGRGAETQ
Summary of the method: (§1)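 Sequencing on an Illumina NextSeq500 followed washing, crosslinking with 0.1% formaldehyde, proximity ligation (BsaI/T4 ligase, 1 h, 37 °C) and PCR amplification of pools that had been incubated for 30 min at room temperature with 200 nmole of a random double-stranded 16-mer DNA library in Tris/NaCl/DTT/glycerol buffer. Each pool held DNA-barcoded human transcription factors, expressed in yeast as GST fusions and captured on glutathione beads, plus a tag-only sample. Binding signal is a hexamer's read frequency for a factor divided by its frequency in the tag-only sample.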

ELF3 = target: T2, ELF3 (Homo sapiens, UniProt P78545 1-371)
T2 sequence: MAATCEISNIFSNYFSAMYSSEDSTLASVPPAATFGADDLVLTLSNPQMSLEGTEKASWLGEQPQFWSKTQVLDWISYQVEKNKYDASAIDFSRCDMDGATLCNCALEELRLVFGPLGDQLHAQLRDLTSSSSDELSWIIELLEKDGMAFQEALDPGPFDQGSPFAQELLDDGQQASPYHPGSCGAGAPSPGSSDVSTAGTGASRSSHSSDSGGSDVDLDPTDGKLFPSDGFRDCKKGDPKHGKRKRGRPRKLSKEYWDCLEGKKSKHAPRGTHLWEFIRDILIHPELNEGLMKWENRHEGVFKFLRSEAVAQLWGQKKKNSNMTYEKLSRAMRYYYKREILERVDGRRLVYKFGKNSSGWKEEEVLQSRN
Summary of the method: as §1

ETV1 = ETV1 (Homo sapiens, UniProt P50549 1-477)
Chain of ETV1 (P50549 whole entry): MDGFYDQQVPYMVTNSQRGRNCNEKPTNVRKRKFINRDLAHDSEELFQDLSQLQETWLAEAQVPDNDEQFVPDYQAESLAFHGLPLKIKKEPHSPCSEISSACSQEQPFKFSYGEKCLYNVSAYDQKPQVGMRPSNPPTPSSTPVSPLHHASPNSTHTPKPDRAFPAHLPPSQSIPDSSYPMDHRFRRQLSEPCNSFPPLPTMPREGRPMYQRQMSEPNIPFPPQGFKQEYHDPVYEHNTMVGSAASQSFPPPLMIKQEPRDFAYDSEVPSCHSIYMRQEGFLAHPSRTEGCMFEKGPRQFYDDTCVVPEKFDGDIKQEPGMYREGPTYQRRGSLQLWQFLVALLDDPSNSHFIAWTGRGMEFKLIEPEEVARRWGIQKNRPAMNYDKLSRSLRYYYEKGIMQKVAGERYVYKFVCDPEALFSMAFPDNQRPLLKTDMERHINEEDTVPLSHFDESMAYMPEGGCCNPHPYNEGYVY
Summary of the method: as §1

ERF = target: T3, ERF (Homo sapiens, UniProt P50548 1-548)
T3 sequence: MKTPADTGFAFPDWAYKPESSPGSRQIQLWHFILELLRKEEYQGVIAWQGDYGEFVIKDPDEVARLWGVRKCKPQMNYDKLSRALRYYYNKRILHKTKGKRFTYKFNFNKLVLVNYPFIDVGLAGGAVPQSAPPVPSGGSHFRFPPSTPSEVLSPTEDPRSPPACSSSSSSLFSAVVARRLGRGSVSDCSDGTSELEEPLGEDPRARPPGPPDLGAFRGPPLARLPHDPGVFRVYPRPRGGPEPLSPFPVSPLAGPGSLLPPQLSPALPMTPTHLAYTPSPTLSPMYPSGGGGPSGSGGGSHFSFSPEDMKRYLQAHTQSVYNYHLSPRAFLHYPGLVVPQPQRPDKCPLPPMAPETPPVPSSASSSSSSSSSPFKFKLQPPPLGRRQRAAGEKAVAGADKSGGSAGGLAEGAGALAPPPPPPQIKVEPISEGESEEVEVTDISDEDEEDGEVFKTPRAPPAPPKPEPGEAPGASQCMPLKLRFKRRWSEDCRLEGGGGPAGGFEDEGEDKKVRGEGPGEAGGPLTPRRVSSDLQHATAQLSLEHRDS
Summary of the method: as §1

ETV3L = target: T4, ETV3L (Homo sapiens, UniProt Q6ZN32 1-361)
T4 sequence: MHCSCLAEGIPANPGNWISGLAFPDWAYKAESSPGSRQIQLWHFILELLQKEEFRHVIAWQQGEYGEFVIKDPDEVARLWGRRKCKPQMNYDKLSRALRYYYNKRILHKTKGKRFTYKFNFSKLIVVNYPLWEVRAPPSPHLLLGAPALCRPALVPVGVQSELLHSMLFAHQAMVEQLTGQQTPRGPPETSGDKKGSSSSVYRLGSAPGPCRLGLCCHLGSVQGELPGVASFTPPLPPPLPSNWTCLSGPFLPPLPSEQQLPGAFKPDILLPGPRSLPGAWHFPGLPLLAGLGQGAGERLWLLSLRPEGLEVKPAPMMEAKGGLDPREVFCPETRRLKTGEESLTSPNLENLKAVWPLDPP
Summary of the method: as §1

ETS2 = target: T5, ETS2 (Homo sapiens, UniProt P15036 1-469)
T5 sequence: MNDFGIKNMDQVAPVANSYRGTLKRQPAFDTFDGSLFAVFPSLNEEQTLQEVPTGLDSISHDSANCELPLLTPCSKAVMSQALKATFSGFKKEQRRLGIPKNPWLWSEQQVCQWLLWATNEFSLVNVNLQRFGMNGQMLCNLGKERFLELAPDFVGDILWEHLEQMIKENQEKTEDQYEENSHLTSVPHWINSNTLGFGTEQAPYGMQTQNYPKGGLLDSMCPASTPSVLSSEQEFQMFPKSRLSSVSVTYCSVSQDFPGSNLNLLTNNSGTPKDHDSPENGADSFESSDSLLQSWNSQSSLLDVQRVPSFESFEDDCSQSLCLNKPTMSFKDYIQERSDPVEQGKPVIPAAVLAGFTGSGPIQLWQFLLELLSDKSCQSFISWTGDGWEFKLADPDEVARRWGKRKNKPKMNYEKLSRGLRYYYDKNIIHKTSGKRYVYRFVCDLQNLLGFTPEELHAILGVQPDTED
Summary of the method: as §1

SPDEF = target: T6, SPDEF (Homo sapiens, UniProt O95238 1-335)
T6 sequence: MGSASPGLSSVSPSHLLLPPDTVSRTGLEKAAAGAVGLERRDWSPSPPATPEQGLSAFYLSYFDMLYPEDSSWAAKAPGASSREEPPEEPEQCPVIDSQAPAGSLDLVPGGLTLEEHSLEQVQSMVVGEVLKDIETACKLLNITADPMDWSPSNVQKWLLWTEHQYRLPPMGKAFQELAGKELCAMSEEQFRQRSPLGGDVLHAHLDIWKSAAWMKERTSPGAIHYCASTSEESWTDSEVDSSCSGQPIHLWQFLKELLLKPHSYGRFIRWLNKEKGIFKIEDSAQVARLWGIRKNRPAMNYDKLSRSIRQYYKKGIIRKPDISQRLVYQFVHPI
Summary of the method: as §1

ETV7 = target: T7, ETV7 (Homo sapiens, UniProt Q9Y603 1-341)
T7 sequence: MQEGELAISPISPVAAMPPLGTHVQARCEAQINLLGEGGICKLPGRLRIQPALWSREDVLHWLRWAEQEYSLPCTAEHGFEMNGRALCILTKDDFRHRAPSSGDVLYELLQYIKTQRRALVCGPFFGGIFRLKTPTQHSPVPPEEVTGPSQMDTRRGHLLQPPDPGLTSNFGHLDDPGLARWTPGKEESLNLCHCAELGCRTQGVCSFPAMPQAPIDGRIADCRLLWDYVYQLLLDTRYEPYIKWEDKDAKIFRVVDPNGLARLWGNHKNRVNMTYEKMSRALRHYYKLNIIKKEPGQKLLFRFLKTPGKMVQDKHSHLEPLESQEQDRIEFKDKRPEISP
Summary of the method: as §1

ETV3 = target: T8, ETV3 (Homo sapiens, UniProt P41162-2 1-143)
T8 sequence: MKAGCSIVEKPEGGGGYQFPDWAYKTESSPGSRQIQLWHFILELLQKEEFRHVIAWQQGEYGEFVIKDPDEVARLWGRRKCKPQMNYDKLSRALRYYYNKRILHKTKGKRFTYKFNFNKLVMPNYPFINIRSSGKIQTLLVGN
Summary of the method: as §1

ETV6 = ETV6 (Homo sapiens, UniProt P41212 1-452)
Chain of ETV6 (P41212 whole entry): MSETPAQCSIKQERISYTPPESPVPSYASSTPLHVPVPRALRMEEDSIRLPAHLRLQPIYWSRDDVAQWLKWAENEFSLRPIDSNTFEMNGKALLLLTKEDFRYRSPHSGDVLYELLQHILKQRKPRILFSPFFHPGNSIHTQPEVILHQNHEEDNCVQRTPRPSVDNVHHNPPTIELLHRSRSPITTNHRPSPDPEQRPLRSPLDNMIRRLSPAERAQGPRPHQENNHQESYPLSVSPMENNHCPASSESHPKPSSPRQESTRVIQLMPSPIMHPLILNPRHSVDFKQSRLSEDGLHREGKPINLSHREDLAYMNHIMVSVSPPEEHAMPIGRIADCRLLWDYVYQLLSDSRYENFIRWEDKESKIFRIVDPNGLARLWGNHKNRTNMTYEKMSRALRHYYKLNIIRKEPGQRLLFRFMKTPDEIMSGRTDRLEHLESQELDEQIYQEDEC
Summary of the method: as §1

GCCTGC
binding signal (ETV2): 1.15 fold enrichment (6-mer frequency, TF over GST control)
binding signal (ELF3): 1.13 fold enrichment (6-mer frequency, TF over GST control)
binding signal (ETV1): 1.18 fold enrichment (6-mer frequency, TF over GST control)
binding signal (ERF): 1.05 fold enrichment (6-mer frequency, TF over GST control)
binding signal (ETV3L): 1.17 fold enrichment (6-mer frequency, TF over GST control)
binding signal (ETS2): 1.05 fold enrichment (6-mer frequency, TF over GST control)
binding signal (SPDEF): 1.02 fold enrichment (6-mer frequency, TF over GST control)
binding signal (ETV7): 1.13 fold enrichment (6-mer frequency, TF over GST control)
binding signal (ETV3): 1.03 fold enrichment (6-mer frequency, TF over GST control)
binding signal (ETV6): 1.05 fold enrichment (6-mer frequency, TF over GST control)
